This is a sample that favours compounds with a hit; in the whole collection about 2.8% have one here.
Furin inhibitor = inhibitors of human furin | P09958 | purified furin, fluorogenic substrate cleavage | inhibition, % at 20 µM or 30 µM | 220,000 tested, 0.061% active; in the data active means inhibition above about 25%
PGE2 EP2 inh = blocks the human prostaglandin E2 receptor EP2. P43116. C6 glioma cells expressing human EP2, cAMP TR-FRET; cells stimulated with saturating PGE2. inhibition, % at 25 µM. 260,000 tested, 0.52% active;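 active means percent inhibition above 40 after rounding to a whole number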;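 further: rat C6 glioma host cells with rolipram phosphodiesterase inhibitor present; the protocol text gives 20 µM as final concentration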
p47phox inh = inhibitors of human p47phox binding; P14598; p47phox/p22phox peptide binding, fluorescence polarization, 2 h; inhibition, % at 24.7 µM; 220,000 tested, 0.53% active; AID 1274;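 active means inhibition above about 30%, limit read from the data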;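 further: 0% = p47phox with labelled peptide and 100% = labelled peptide alone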
Wee1 degr inh = blocks degradation of human Wee1 kinase; P30291; reporter increase, % at 5 µM; AID 1321; 220,000 tested, 1.2% active; HeLa Luc-Wee1K328M stability, luciferase luminescence; 100% = proteasome inhibitor MG132 effect;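 active means activation above the mean of all tested compounds plus 3 SD, set per screening run, cut at about 8.8% in these data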;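 further: cells exposed to compound for 20 h before luminescence read; 0% = DMSO alone and 100% = MG132 at 30 µM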
Target sequence (P30291 whole entry K328M): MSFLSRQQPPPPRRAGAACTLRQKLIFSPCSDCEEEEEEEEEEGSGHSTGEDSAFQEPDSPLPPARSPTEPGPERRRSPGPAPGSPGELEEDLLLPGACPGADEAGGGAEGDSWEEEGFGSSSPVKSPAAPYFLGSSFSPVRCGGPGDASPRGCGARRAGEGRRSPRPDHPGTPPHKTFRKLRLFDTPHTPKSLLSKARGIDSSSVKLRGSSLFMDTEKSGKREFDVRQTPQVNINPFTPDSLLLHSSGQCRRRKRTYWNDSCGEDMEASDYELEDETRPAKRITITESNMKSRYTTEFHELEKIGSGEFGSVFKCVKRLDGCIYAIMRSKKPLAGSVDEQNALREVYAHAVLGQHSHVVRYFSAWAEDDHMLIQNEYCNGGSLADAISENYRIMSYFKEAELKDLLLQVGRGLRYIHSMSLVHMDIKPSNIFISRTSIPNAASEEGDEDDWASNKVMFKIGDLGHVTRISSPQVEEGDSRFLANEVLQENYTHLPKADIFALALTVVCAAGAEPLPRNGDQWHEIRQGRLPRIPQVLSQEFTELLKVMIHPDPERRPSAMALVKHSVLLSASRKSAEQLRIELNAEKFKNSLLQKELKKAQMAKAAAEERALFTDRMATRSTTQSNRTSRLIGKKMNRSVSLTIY
HSV augment = HSV replication enhancement. HSV replication augmentation in cells, fold increase. 220,000 tested, 0.005% active. maximum fold increase; in the data active means maximum fold increase above about 1.5; tested in PC3 cells
EP2 modulator = modulators of human EP2 prostaglandin E2 receptor; P43116; EP2-expressing cells, cAMP HTRF FRET, PGE2 co-stimulation; 260,000 tested, 0.83% active; induction, % at 25 µM;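 active means compounds whose cAMP rise, as percent of the full-agonist control response, exceeds 60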;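 further: rat C6 glioma line stably carrying human EP2 under a CMV promoter; the protocol text gives 20 µM as final concentration; 100% = response of wells given 1 µM PGE2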
EP2 confirm = human EP2 receptor cAMP induction, negative in counter-screens; shares compounds with EP2 modulator; C6 glioma EP2 cells, cAMP HTRF induction; plus low (about EC15) PGE2 agonist; calls only at 20 µM (by protocol); 1,300 tested, 47% active; AID 1080;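 active means cAMP induction above 50% in the main assay while under 30% in all four parallel counter assays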;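 further: rat C6 glioma cells stably expressing human EP2 receptor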
An asterisk follows results filed as active; i = inactive; . = no result given; + = active, no number.

SMILES	Furin inhibitor	PGE2 EP2 inh	p47phox inh	Wee1 degr inh	HSV augment	EP2 modulator	EP2 confirm
CC1(C)Cc2c(c(N3CCCC3)nc3sc4c(N5CCN(CCO)CC5)ncnc4c23)CO1	8	.	-22	-3	.	31	.
Nc1cc(Cl)ccc1Oc1ccc(Cl)cc1	-7	0	-10	0	i	66*	i
COc1ccc(CC(=O)Nc2nnc(-c3ccc(OC)c(OC)c3)s2)cc1OC	.	9	.	.	.	3	.
O=C(COc1ccc2c(c1)CCC2)N1CCN(c2cccc(C(F)(F)F)c2)CC1	-1	12	-8	6	i	-88	.
Cc1ccc2nc(-c3ccc(NS(C)(=O)=O)cc3)cc(-c3ccccc3)c2c1	-19	7	-11	0	i	46	.
CCCn1nnnc1SCC(=O)Nc1nc(C(C)(C)C)cs1	.	9	.	.	.	-29	.
O=C(O)c1cc2c(s1)-c1ccccc1CC2	-167	20	-2	-2	i	3	.
COc1ccc(-c2cc(C(F)(F)F)nc(NCc3ccco3)n2)cc1OC	-24	5	10	-1	i	67*	+
COCCSc1nnc(NC(=O)c2ccc(F)cc2)s1	.	9	.	.	.	-10	.
Cc1onc(-c2ccccc2Cl)c1-c1nc(-c2ccncc2)no1	-10	-2	-2	-1	i	65*	i
Cc1ccn2cc(-c3ccc(Br)cc3)nc2c1	-18	5	-3	2	i	-11	.
O=[N+]([O-])c1cccc(-c2nc(NCc3ccccc3)c3ccccc3n2)c1	-35	11	-9	0	i	38	.
CN1CCN(c2ccccc2NC(=O)c2cc3ccccc3o2)CC1	-10	12	-5	-2	i	0	.
Cc1ccc2nc3c(c(NCCCN(C)C)c2c1)CCC3	.	2	.	.	.	-19	.
Cc1ccc(S(=O)(=O)Nc2ccc(Cl)cc2C(=O)c2ccc(F)cc2)cc1	-17	20	-6	0	i	67*	i
COc1ccc(CNc2nc3ccccc3n2C)c(OC)c1	-20	6	-14	7	i	-21	.
C=CCn1c(SCc2c(C)noc2C)nc2ccccc2c1=O	-7	3	-17	-1	i	71*	i
O=C(Nc1ccccc1N1CCCCC1)c1ccccc1F	-20	7	-14	1	i	61*	+
CCOC(=O)c1oc2ccccc2c1NC(=O)c1ccccc1OC	-18	10	-15	1	i	79*	+
C/C(=N\N(Cc1ccccc1)c1ccccc1)c1cccnc1	-17	9	-2	-1	i	70*	i
O=C(O)c1ccc(-c2nc(-c3cccc(C(F)(F)F)c3)cs2)cc1	-18	7	-6	2	i	70*	+
COc1ccc(Nc2nc(-c3cc4cccc(OC)c4oc3=O)cs2)cc1	11	6	-2	7	i	71*	+
Cc1ccnc(SCC(=O)n2c3c(c4ccccc42)CC(C)CC3)n1 (centres undefined)	-15	-7	-16	-3	i	74*	+
CC1CCc2c(sc(N)c2C(=O)OC(C)C)C1 (centres undefined)	-13	12	-15	2	i	68*	i
CN(C)c1oc(-c2ccccc2Cl)nc1P(=O)(c1ccccc1)c1ccccc1	-3	5	-10	3	i	71*	+
SMILES	Furin inhibitor	PGE2 EP2 inh	p47phox inh	Wee1 degr inh	HSV augment	EP2 modulator	EP2 confirm
CCN(CC)CCNCC(=O)Nc1ccc2c(c1)OCO2	.	13	.	.	.	3	.
CCc1ccccc1NC(=O)/C(=C/c1ccco1)c1ccccc1	-11	5	-84	-2	i	68*	+
O=S1(=O)CCN(Cc2ccc(F)cc2)CC1	-32	8	1	0	i	-5	.
C=CCn1c(CCc2cc(C(C)(C)C)c(O)c(C(C)(C)C)c2)n[nH]c1=S	-21	7	1	1	i	58	i
CC(C)c1ccc(NC(=O)CSc2nc(O)c(C(C)C)c(=O)[nH]2)cc1	.	4	.	.	.	-32	.
C=CCOc1nc(-c2ccncc2)nc2ccccc12	4	9	-26	0	i	69*	+
Cc1ccccc1C(=O)OCCN(C)Cc1ccccc1	-15	7	3	-1	i	29	.
CCN(CC)CCN1C(=O)c2cccc3cc(N)cc(c23)C1=O	-9	38	17	0	i	7	i
Cn1c(=O)c2c(SC3CCCC3)nc(C3CC3)nc2n(C)c1=O	-16	11	5	0	i	79*	+
CCOC(=O)c1c(NC(=O)COC(=O)Cn2cnc3ccccc32)sc2c1CCC(C)C2 (centres undefined)	-1	8	-8	4	i	62*	i
O=C(O)COc1ccc2occ(C(=O)c3ccccc3)c2c1	-14	6	3	0	i	66*	+
COC(=O)CC1C(=O)NCCN1C(=O)CSc1nc2ccccc2c(=O)n1CC(C)C (centres undefined)	-23	7	0	2	i	16	.
O=S(=O)(c1cccs1)N1CN(Cc2cccs2)c2nc3ccccc3nc21	11	13	-55	1	i	65*	i
CCOC(=O)c1c(NC(=O)CSc2nnc(C)s2)sc2c1CCC(C)C2 (centres undefined)	-3	7	-21	2	i	53	i
COc1cc(CC(=O)N2CCC(O)(c3ccccn3)CC2)cc(OC)c1OC	.	.	.	.	.	-3	.
CCC1Oc2ccccc2N(Cc2ccccc2C)C1=O (centres undefined)	-13	6	7	-2	i	74*	+
Cc1ccc2[nH]c(=O)c(CN(Cc3ccc4c(c3)OCO4)Cc3nnnn3C3CCCC3)cc2c1	-8	.	-10	2	.	29	.
Cc1ccccc1NC(=O)C1CCN(S(C)(=O)=O)CC1	.	16	.	.	.	20	.
COc1ccc(-c2nnc(N3CCC(C)CC3)c3ccccc23)cc1	-23	.	-17	-1	.	66*	i
CC(C)Cc1nc(N2CCCCC2)c(C#N)c2c1CCC2	-12	17	-2	1	i	89*	i
CC1=CC(C)(C)N(C(=O)c2ccccc2)c2ccccc21	-11	4	-13	-1	i	72*	i
O=C(CSc1nnc(SCc2ccccc2Cl)s1)N/N=C/c1c[nH]c2ccccc12	-12	10	-17	-3	i	-11	.
CC(C)N1CCN(CC#Cc2ccccc2)CC1CCO (centres undefined)	0	7	-2	0	i	-4	.

Compound activity (PubChem)
